Laboratory results taken from the supplement of paper PMC3545927.
The list shows a part of the results. The hit rate among all sequences tested is not known here.

Molecular target: furin, P09958
Assay: furin cleavage Z-score vs untreated control; higher = more cleavage, active = 3.5 or more, inactive = 1 or less, 8 variable residues between constant flanks
Procedure, shortened: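 Abundance of DNA freed from bead-bound 8-mer peptide–cDNA fusions by purified furin was measured as sequencing read counts after PCR adapter tagging. Cutting ran 7.5, 15 or 30 min in 0.01 ml of 50 mM HEPES pH 7.5 with CaCl2 and NaCl at 1:10 enzyme:substrate. The cleavage Z-score expresses these log counts against furin-free reactions after lowess adjustment and median absolute deviation scaling.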

furin, P09958, sequence (P09958 whole entry): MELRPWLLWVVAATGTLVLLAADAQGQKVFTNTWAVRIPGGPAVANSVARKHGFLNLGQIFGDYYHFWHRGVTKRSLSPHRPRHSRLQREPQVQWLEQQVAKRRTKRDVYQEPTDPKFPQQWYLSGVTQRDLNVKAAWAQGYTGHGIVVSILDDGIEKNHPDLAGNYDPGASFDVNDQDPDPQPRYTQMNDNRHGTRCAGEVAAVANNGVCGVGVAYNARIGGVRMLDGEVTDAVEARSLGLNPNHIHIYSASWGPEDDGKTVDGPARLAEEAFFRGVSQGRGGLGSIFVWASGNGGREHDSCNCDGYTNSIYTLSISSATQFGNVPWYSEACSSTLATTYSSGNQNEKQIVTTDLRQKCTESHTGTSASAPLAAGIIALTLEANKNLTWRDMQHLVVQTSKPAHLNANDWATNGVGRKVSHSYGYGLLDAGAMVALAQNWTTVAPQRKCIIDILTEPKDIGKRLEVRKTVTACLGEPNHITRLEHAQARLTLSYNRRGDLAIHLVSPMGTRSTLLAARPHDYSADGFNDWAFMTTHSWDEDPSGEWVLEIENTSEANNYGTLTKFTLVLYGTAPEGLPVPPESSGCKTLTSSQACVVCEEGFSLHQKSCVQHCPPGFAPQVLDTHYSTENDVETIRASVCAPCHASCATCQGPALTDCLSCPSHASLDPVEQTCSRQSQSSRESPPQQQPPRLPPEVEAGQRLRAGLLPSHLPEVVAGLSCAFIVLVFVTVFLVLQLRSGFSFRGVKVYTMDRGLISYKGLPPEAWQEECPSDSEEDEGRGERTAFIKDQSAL

Row | Sequence | furin cleavage Z-score (7.5 min) | furin cleavage Z-score (15 min) | furin cleavage Z-score (30 min)
1 | CAANGSGPDQAGNASASA [HC398] | -0.135 (inactive) | -1.15 (inactive) | 0.257 (inactive)
2 | CAEVCCSMSYAGNASASA [HC1992] | 0.759 (inactive) | 0.26 (inactive) | 0.528 (inactive)
3 | CARRRRSVQLAGNASASA [FS-1789] | 1.43 | 0.51 (inactive) | 2.7
4 | CARRRRAVGLAGNASASA [FS-2595] | 3.99 (active) | 4.72 (active) | 5.23 (active)
5 | CARRRRDVVTAGNASASA [FS-2232] | 11.1 (active) | 11.8 (active) | 8.98 (active)
6 | CAAAIGSVGLAGNASASA [HC1079] | -0.425 (inactive) | -0.896 (inactive) | -0.452 (inactive)
7 | CARRRRLVWTAGNASASA [FS-2079] | -0.712 (inactive) | 0.718 (inactive) | 2.58
8 | CARTMRSVGLAGNASASA [FS-1936] | 5.41 (active) | 6.11 (active) | 5.7 (active)
9 | CARTMRSSAGAGNASASA [FS-2831] | 0.517 (inactive) | -0.365 (inactive) | 0.495 (inactive)
10 | CARRRRCVGLAGNASASA [FS-2403] | 2.54 | 1.19 | 5.18 (active)
11 | CAADVVCCSMAGNASASA [HC2103] | 1.06 | 0.666 (inactive) | 0.566 (inactive)
12 | CATLVFDITKAGNASASA [HC602] | 1.27 | 0.292 (inactive) | -0.917 (inactive)
